Measurements published in publication PMC7862700, “An all-to-all approach to the identification of sequence-specific readers for epigenetic DNA modifications on cytosine”.

Columns and labels:
Assay in all cases: DAPPL (digital affinity profiling via proximity ligation, sequencing); 10 mM Tris-HCl pH 7.5, 50 mM NaCl, 1 mM DTT, 4% glycerol, room temperature, 30 min; GST-TFs on glutathione beads, 16-mer random dsDNA library, 0.1% formaldehyde crosslink after washing; high values mean tight binding
Conditions in all cases: protein: recombinant; tags: N-terminal GST; dsDNA, one strand shown
[1] = target: T1, ELK1 (Homo sapiens, UniProt P19419 1-428)
T1 sequence: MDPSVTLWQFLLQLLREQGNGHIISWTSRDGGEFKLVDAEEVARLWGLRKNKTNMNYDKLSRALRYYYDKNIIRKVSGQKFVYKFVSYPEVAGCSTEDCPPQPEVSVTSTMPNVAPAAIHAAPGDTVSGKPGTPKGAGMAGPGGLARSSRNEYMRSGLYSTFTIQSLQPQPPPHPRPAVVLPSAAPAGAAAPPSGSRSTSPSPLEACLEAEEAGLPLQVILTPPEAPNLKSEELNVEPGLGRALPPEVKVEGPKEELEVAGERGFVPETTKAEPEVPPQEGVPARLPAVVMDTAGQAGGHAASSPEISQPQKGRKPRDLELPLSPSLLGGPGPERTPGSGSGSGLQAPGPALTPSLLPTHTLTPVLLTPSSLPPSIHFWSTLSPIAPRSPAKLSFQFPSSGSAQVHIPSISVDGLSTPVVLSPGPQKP
In short: (§1)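 Sequencing on an Illumina NextSeq500 followed washing, crosslinking with 0.1% formaldehyde, proximity ligation (BsaI/T4 ligase, 1 h, 37 °C) and PCR amplification of pools that had been incubated for 30 min at room temperature with 200 nmole of a random double-stranded 16-mer DNA library in Tris/NaCl/DTT/glycerol buffer. Each pool held DNA-barcoded human transcription factors, expressed in yeast as GST fusions and captured on glutathione beads, plus a tag-only sample. Binding signal is a hexamer's read frequency for a factor divided by its frequency in the tag-only sample.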

[2] = target: T2, GABPA (Homo sapiens, UniProt Q06546 1-454)
T2 sequence: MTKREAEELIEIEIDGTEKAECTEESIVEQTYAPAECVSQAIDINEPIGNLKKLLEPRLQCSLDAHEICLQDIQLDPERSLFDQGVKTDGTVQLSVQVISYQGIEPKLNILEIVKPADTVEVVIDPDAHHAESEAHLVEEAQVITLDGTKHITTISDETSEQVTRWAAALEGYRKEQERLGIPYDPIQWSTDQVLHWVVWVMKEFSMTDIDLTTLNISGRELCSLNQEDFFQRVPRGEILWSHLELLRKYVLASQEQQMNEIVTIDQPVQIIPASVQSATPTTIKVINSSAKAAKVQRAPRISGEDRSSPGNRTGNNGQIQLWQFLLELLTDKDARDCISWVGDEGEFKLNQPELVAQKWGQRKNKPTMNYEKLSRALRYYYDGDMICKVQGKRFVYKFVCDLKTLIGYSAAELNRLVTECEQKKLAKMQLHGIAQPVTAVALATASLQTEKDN
In short: as §1

[3] = target: T3, ERG (Homo sapiens, UniProt P11308 1-479)
T3 sequence: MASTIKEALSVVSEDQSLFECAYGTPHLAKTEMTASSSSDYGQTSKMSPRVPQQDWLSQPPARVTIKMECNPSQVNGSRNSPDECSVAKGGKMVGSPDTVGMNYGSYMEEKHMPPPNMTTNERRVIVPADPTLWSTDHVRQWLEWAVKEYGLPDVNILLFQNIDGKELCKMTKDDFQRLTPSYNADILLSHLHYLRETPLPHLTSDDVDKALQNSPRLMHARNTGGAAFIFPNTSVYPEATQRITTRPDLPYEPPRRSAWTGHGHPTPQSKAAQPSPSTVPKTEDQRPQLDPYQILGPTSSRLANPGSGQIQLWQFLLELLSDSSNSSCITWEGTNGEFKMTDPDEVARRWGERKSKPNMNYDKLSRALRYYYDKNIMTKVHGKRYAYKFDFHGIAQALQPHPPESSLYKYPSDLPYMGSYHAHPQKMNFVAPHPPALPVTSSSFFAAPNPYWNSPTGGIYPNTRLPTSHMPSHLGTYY
In short: as §1

[4] = target: ELF1 (Homo sapiens, UniProt P32519 1-619)
Chain of ELF1 (P32519 whole entry): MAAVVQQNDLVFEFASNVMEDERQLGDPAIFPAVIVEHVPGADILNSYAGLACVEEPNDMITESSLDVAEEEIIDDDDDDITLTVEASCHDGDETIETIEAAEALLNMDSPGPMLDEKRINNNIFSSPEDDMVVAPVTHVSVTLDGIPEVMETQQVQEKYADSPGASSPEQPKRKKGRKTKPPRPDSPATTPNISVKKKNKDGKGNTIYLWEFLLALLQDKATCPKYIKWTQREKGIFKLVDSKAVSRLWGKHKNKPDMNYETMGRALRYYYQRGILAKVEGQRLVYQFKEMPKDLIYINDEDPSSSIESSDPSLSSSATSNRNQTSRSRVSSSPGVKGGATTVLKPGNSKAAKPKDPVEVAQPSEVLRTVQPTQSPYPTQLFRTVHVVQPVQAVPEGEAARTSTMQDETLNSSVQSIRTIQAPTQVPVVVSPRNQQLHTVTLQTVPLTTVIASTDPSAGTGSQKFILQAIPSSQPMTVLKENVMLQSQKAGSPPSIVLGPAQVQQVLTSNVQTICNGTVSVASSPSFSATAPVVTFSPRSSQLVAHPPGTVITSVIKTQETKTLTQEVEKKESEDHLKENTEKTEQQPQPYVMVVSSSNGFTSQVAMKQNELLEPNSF
In short: as §1

[5] = target: T4, EHF (Homo sapiens, UniProt Q9NZC4 1-300)
T4 sequence: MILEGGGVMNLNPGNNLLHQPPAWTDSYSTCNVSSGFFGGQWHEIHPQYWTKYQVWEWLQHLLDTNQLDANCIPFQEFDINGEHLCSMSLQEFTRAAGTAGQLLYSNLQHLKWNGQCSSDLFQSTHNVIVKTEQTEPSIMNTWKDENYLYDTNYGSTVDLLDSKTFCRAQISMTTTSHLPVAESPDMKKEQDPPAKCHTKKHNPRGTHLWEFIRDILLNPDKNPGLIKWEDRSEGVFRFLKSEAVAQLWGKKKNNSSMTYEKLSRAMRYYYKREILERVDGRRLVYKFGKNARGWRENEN
In short: as §1

[6] = target: SPIB (Homo sapiens, UniProt Q01892 1-262)
Chain of SPIB (Q01892 whole entry): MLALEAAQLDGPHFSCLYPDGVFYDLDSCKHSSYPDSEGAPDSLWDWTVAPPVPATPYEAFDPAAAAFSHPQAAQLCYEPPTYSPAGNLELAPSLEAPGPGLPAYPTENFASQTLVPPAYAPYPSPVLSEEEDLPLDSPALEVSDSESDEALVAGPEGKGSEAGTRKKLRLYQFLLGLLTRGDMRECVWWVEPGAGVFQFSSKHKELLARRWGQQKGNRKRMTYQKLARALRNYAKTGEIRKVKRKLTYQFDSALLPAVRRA
In short: as §1

[7] = target: T5, FEV (Homo sapiens, UniProt Q99581 1-238)
T5 sequence: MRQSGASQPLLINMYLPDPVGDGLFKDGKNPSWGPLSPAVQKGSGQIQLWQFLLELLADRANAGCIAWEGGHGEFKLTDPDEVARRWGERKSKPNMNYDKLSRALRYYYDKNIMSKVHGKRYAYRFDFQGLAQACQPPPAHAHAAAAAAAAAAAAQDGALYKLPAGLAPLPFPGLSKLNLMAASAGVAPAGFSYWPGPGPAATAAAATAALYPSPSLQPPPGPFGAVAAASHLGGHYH
In short: as §1

[8] = target: ETV5 (Homo sapiens, UniProt P41161 1-510)
Chain of ETV5 (P41161 whole entry): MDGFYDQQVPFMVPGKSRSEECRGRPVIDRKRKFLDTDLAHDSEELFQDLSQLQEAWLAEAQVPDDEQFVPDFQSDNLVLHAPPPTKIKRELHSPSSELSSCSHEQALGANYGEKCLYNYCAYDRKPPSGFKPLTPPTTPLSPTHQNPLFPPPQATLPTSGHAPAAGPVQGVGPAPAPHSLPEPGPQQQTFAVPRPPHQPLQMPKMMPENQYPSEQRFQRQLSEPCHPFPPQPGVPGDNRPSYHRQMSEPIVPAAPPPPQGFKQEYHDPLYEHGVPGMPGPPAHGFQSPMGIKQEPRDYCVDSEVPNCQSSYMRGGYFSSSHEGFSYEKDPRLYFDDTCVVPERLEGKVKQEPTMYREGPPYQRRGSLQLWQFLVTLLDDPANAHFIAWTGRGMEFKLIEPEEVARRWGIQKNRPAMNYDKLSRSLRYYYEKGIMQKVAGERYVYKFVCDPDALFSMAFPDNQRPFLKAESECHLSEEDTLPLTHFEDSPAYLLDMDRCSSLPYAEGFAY
In short: as §1

[9] = target: ELF4 (Homo sapiens, UniProt Q99607 1-663)
Chain of ELF4 (Q99607 whole entry): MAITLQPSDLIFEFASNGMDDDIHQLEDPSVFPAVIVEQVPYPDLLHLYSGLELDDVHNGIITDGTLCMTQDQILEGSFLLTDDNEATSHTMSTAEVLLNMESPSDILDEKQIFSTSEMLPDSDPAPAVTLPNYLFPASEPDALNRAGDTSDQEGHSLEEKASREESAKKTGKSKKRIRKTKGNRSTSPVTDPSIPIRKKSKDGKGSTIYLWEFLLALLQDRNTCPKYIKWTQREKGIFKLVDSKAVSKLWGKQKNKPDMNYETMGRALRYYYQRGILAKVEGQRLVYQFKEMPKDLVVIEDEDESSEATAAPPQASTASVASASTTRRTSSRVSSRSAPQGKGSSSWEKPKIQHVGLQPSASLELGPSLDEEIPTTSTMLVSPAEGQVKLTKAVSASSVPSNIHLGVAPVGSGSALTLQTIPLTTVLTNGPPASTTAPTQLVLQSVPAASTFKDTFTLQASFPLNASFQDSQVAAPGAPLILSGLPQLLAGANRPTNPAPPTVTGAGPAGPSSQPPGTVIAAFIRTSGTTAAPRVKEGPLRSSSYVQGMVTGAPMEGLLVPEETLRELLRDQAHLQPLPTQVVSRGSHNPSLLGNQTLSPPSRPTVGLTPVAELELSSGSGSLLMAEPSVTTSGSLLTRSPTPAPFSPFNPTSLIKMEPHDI
In short: as §1

[10] = target: T6, ELK4 (Homo sapiens, UniProt P28324-2 1-405)
T6 sequence: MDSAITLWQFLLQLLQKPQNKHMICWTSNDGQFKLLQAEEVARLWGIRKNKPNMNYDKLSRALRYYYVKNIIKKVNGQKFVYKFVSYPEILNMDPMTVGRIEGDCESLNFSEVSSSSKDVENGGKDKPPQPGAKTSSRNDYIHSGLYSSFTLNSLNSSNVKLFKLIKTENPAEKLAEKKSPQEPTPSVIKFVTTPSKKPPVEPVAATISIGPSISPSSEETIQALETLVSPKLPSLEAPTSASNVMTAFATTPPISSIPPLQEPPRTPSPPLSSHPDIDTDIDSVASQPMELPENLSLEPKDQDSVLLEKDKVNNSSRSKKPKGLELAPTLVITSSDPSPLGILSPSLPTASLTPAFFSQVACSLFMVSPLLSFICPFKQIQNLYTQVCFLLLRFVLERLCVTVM
In short: as §1

TGTAAC was tested. Which binding signal [1] did it give?
The binding signal was 1.21 fold enrichment (6-mer frequency, TF over GST control).

What about the binding signal [2] of the same sequence?
Its binding signal is 1.09 fold enrichment (6-mer frequency, TF over GST control).

What about the binding signal [3] of the same sequence?
Its binding signal is 1.18 fold enrichment (6-mer frequency, TF over GST control).

What about the binding signal [4] of the same sequence?
Its binding signal is 1.28 fold enrichment (6-mer frequency, TF over GST control).

And the binding signal [5]?
The binding signal was 1.36 fold enrichment (6-mer frequency, TF over GST control).

What about the binding signal [6] of the same sequence?
The binding signal was 1.16 fold enrichment (6-mer frequency, TF over GST control).

What about the binding signal [7] of the same sequence?
Its binding signal is 1.23 fold enrichment (6-mer frequency, TF over GST control).

And the binding signal [8]?
Its binding signal is 1.24 fold enrichment (6-mer frequency, TF over GST control).

And the binding signal [9]?
Its binding signal is 1.2 fold enrichment (6-mer frequency, TF over GST control).

And the binding signal [10]?
The binding signal was 1.37 fold enrichment (6-mer frequency, TF over GST control).
